{
  "source": "PubChem BioAssay AID588590",
  "about": "(National Center for Advancing Translational Sciences (NCATS), 2011)",
  "note": "In all, about 390,000 compounds went through this assay and about 4,000 (1%) were called active. Inconclusive results (about 7%) are left out. The sample as a whole holds a higher share of actives than the screen did. Unmarked numbers belong to inactive results. Calls come from the whole dose curve; as a rule, active = well fitted inhibition curve with a large enough effect; inconclusive = small, poorly fitted or top-dose-only effect, or another doubt; inactive = no such curve, though single readings can be large or run the other way.",
  "data": [
    {"target": "DNA polymerase iota (Homo sapiens) (UniProt Q9UNA4)", "sequence (Q9UNA4 whole entry, looked up)": "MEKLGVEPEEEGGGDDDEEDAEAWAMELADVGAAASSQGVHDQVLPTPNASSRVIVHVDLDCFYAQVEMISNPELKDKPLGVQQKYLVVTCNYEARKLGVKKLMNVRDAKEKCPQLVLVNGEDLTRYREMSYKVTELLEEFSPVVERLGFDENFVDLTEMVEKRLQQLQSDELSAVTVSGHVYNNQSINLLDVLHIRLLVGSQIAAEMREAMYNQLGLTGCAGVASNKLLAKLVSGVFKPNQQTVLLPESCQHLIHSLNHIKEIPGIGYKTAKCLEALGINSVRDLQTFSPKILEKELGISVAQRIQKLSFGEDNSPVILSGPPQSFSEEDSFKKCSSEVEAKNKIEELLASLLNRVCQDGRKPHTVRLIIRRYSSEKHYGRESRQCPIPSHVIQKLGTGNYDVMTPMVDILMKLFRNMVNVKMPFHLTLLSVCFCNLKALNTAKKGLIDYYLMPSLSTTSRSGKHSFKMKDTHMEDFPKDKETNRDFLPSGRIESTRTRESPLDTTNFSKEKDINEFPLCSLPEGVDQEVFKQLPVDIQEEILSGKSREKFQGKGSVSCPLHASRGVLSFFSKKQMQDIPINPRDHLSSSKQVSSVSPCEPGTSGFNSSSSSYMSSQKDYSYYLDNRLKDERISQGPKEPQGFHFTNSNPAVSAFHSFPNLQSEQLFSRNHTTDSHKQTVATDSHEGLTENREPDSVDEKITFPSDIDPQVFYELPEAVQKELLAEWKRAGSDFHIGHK", "experiment": "qHTS for Inhibitors of Polymerase Iota; note: potency is the fitted concentration of half-maximal effect", "settings": "Pol iota fluorescent replication assay, 10 min; series mostly up to 115 µM; activity, negative = inhibition: at the top concentration", "procedure,_shortened": "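Pol iota at 10 nM preincubated 15 min with compounds at room temperature; reaction started with fluorescent substrate, 50 nM final. Fluorescence read kinetically at 0 and 10 min; buffer-only wells as negative control.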", "values": [
      {"compound": "Cc1ccc(-c2nn(-c3ccccc3)cc2/C=C2\\SC(=S)N(CCCCCC(=O)O)C2=O)o1", "Potency": "89.1 µM (active)"},
      {"compound": "CCOc1ccc(N(C)S(=O)(=O)c2cc(-c3cnc(C)o3)ccc2OC)cc1", "activity, negative = inhibition": "10.1%"},
      {"compound": "CCC(CC)c1nn2cc(-c3ccccc3)nc2s1", "activity, negative = inhibition": "-4.42%"},
      {"compound": "COc1ccc(Cl)cc1C(=O)NNC(=S)NC(=O)/C=C/c1ccco1", "activity, negative = inhibition": "16.2%"},
      {"compound": "CCN(C(=O)Cn1c(=O)nc(-c2ccccc2)c2cc(Cl)ccc21)c1cccc(C)c1", "activity, negative = inhibition": "24.1%"},
      {"compound": "Cc1oc2c(c1C(=O)N1CCOCC1)C(=O)c1ccccc1C2=O", "activity, negative = inhibition": "-7.65%"},
      {"compound": "CCOc1ccccc1N(CC)C(=O)Nc1cn(C)c(=O)c2ccccc12", "activity, negative = inhibition": "28.1%"},
      {"compound": "Cc1ccc(Cn2c(CCCNC(=O)C3CCCCC3)nc3ccccc32)cc1", "activity, negative = inhibition": "24.5%"},
      {"compound": "N#Cc1ccc[n+](CC(=O)c2ccc(O)c(O)c2)c1", "Potency": "0.891 µM (active)"},
      {"compound": "CSc1cccc(NC(=O)CN2C(=O)CCc3cc(S(=O)(=O)N4CCCCC4)ccc32)c1", "activity, negative = inhibition": "-12.3%"},
      {"compound": "Cc1cccn2c(=O)c(/C=C(\\C#N)S(=O)(=O)c3ccc(Cl)cc3)c(N3CCC(C(N)=O)CC3)nc12", "activity, negative = inhibition": "-8.99%"},
      {"compound": "COC(=O)c1ccc(C(NC(=O)OCc2ccccc2)/C(C)=C/[C@@H](C)C(=O)NCc2ccc(OC)c(OC)c2)cc1", "note": "(stereo not given in full)", "activity, negative = inhibition": "3.74%"},
      {"compound": "Cc1cccc(Cc2c(C)nc3nc(SCc4ccccc4Cl)nn3c2C)c1", "activity, negative = inhibition": "1.69%"},
      {"compound": "CCOC(=O)c1scc(-c2ccc(C)cc2)c1S(=O)(=O)Nc1cc(C)ccc1C", "activity, negative = inhibition": "-26.6%"},
      {"compound": "CCc1nnc(SCc2nc(-c3cccc(C)c3)oc2C)c2cc3sc(C)cc3n12", "activity, negative = inhibition": "11.7%"},
      {"compound": "COc1ccc(Cn2c(=O)[nH]c3cc(C(=O)N4CCN(C(=O)c5ccco5)CC4)ccc3c2=O)cc1", "activity, negative = inhibition": "36.2%"},
      {"compound": "CCc1ccc(N2CC(C(=O)NC3=NCCS3)CC2=O)cc1", "note": "(stereo not given)", "Potency": "89.1 µM (active)"},
      {"compound": "COc1ccccc1C(=O)Nc1c(C(=O)Nc2ccc(C)cc2)oc2ccccc12", "activity, negative = inhibition": "22.7%"},
      {"compound": "Cc1ccc2nc(COc3cccc(NC(=O)Nc4ccc(C)c(Cl)c4)c3)cc(=O)n2c1", "activity, negative = inhibition": "15.8%"},
      {"compound": "Cc1cc(C(=O)OCC(=O)NCc2ccco2)c(C)n1-c1ccccc1", "Potency": "22.4 µM (active)"},
      {"compound": "CC(=O)c1cc(C#N)c(SCC(=O)Nc2nccs2)nc1C", "activity, negative = inhibition": "33.6%"},
      {"compound": "CN(CCOc1ccccc1)C(=O)c1cc(-c2ccco2)nc2ccccc12", "Potency": "22.4 µM (active)"},
      {"compound": "CCOC(=O)c1cccc(NC(=O)c2cc(S(=O)(=O)N3CCCC(C)C3)cn2C)c1", "note": "(stereo not given)", "activity, negative = inhibition": "3.29%"},
      {"compound": "O=C(CC1N=C2c3ccccc3N=C(SCc3cccc(Cl)c3)N2C1=O)NCc1ccc2c(c1)OCO2", "note": "(stereo not given)", "activity, negative = inhibition": "-13.6%"},
      {"compound": "O=C(COC(=O)c1cnc(Cl)c(Cl)c1)NCc1ccco1", "Potency": "17.8 µM (active)"},
      {"compound": "CCOC(=O)c1ccc(NC(=O)c2csc3c2CCCCC3)cc1", "activity, negative = inhibition": "45.5%"},
      {"compound": "O=C(O)c1ccc(N/N=C/c2ccc3ncccc3c2)cc1", "activity, negative = inhibition": "-5.75%"},
      {"compound": "O=C(NC1=CC(=O)c2ccccc2C1=O)c1ccccc1", "Potency": "3.55 µM (active)"},
      {"compound": "CSc1ccc(CCNC(=O)c2cnn(-c3ccccc3)c2-n2cccc2)cc1", "activity, negative = inhibition": "8.13%"},
      {"compound": "COc1ccc(CCNC(=O)c2nn(C)c3c2CSc2ccccc2-3)cc1OC", "activity, negative = inhibition": "-19.9%"},
      {"compound": "COc1ccc(N2CCN(C3CC(=O)N(c4ccc5c(c4)OCCO5)C3=O)CC2)cc1", "note": "(stereo not given)", "activity, negative = inhibition": "-17.7% [at 58.9 µM]"},
      {"compound": "NC(=O)Nc1ccc(/C=C/c2ccnc3ccccc23)cc1", "activity, negative = inhibition": "24.2%"},
      {"compound": "CCOC(=O)N1CCc2c(sc3c2c(=O)n(-c2ccc(CC)cc2)c(=O)n3C)C1", "activity, negative = inhibition": "35.1%"},
      {"compound": "CN(C)c1ccc(/C=N\\Nc2ccc([N+](=O)[O-])cc2[N+](=O)[O-])cc1Cl", "activity, negative = inhibition": "-14%"},
      {"compound": "O=C(O)C1CCN(C(=O)OCc2ccccc2)CC1", "activity, negative = inhibition": "6.85%"},
      {"compound": "Cc1sc2nc(CSCC(=O)Nc3c(Cl)cccc3Cl)[nH]c(=O)c2c1C", "activity, negative = inhibition": "-1.49%"},
      {"compound": "COc1ccc(Nc2ncc3c(n2)CCN(C(=O)OC(C)(C)C)C3)cc1", "activity, negative = inhibition": "10.5%"},
      {"compound": "CCOc1ccc(/C=C(\\C#N)c2nc3ccccc3c(=O)[nH]2)cc1OC", "activity, negative = inhibition": "17.8%"},
      {"compound": "O=C(N/N=C/C=C/c1ccco1)c1cccs1", "Potency": "22.4 µM (active)"},
      {"compound": "COc1ccc(Cc2nnc(NC(=O)Cc3cccs3)s2)cc1", "Potency": "4.47 µM (active)"},
      {"compound": "O=C(CSc1nc2ccccc2c(=O)[nH]1)Nc1nc(-c2ccc(Br)cc2)cs1", "Potency": "6.31 µM (active)"},
      {"compound": "CN(C)C(CNC(=O)CCCOc1ccccc1)c1ccco1", "note": "(stereo not given)", "activity, negative = inhibition": "33%"},
      {"compound": "Cc1ccc(N2NC(=O)/C(=C/C=C/c3ccco3)C2=O)cc1C", "Potency": "20 µM (active)"},
      {"compound": "CCCCCn1c(CCNC(=O)c2ccc(F)cc2)nc2ccccc21", "activity, negative = inhibition": "17.1%"},
      {"compound": "O=C(CN1CCSc2ccccc21)N1CCN(c2ccccc2)CC1", "activity, negative = inhibition": "5.88%"},
      {"compound": "COc1ccc(S(=O)(=O)N(CC(=O)NCc2ccco2)c2ccc(F)cc2)cc1", "activity, negative = inhibition": "95%"},
      {"compound": "CCOc1ccccc1NC(=O)Cn1c2ncccc2c(=O)n1-c1ccc(C)c(C)c1", "activity, negative = inhibition": "8.51%"},
      {"compound": "CN(N=O)c1ccc(C=C2c3ccccc3-c3ccccc32)cc1", "activity, negative = inhibition": "-8.63%"},
      {"compound": "CCN(CC(=O)Nc1ccc(C)c(S(=O)(=O)N(C)C)c1)Cc1ccccc1", "activity, negative = inhibition": "41.7%"},
      {"compound": "Cc1nn(-c2ccc(F)cc2)c(Cl)c1/C=C(/CCC(=O)O)c1nc2ccccc2s1", "activity, negative = inhibition": "58%"}
    ]}
  ]
}
